Screens (PubChem)
FBW7 act: FBW7 E3 ligase activators, primary screen, biochemical, AlphaScreen, human; AlphaScreen FBW7–phospho-cyclin E peptide binding, activator screen; F-box/WD repeat-containing protein 7 (Homo sapiens), Q969H0; AID 1259310, 2017; 650,000 compounds, 0.13% hits; normalized activity (activation), % at 26.1 µM; in the data active = normalized activity above about 1.9%;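 note: purified mutant Fbw7 with reduced substrate affinity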
Target sequence (Q969H0 whole entry, looked up): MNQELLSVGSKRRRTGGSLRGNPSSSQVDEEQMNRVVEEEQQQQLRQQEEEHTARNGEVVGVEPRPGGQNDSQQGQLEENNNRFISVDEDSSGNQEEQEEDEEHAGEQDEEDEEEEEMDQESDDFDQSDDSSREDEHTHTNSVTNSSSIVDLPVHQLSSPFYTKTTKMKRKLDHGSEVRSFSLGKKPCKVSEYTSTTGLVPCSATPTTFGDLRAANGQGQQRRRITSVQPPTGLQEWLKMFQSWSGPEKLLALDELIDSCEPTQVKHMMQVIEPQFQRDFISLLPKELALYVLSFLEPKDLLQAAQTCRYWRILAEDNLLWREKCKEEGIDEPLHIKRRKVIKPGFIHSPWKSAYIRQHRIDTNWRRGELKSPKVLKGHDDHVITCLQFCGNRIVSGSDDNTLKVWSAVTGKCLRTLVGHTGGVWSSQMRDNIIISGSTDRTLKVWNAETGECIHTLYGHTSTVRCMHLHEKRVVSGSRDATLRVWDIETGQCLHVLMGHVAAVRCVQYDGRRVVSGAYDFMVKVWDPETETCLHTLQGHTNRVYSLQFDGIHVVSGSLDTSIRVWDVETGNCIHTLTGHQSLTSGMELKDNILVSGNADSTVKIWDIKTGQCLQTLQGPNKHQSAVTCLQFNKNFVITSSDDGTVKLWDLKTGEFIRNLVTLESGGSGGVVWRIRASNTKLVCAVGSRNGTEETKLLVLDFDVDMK
GPR151 activ: activators of human GPR151, primary screen, cell-based, PathHunter beta-arrestin, luminescence; G-protein coupled receptor 151 (Homo sapiens), Q8TDV0; PathHunter beta-arrestin GPR151 cells; activation, % at 11.2 µM; 650,000 compounds, 1% hits; AID 1508602, 2020; in the data active = activation above about 4.9%
MITF primary: MITF inhibitors, primary screen, biochemical, AlphaScreen, human. Microphthalmia-associated transcription factor (Homo sapiens), O75030. AlphaScreen MITF homodimerization, bead proximity signal. inhibition, % at 2.6 µM. 650,000 compounds, 0.91% hits; in the data active = inhibition above about 50%
TEAD-YAP inh: TEAD-YAP interaction inhibition, primary screen, TEAD-YAP interaction inhibitor project, luminescence, HEK-TIYL cells. 640,000 compounds, 1.4% hits. TEAD-Gal4/YAP UAS-luciferase luminescence. inhibition, % at 9.12 µM; in the data active = inhibition above about 32%
MITF inh conf: MITF inhibitors, retest of hits, confirmation, biochemical, AlphaScreen, triplicate; shares compounds with MITF primary; AlphaScreen MITF homodimerization, biotin/His-MITF beads; inhibition, % at 2.6 µM; 4,700 compounds, 16% hits; AID 1259372, 2018;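 active = inhibition above a cutoff derived from the DMSO control wells, cut at about 28% in these data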;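 note: inhibitors lower the bead chemiluminescence by keeping MITF from dimerizing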
AS interf DR: AlphaScreen optical interference compounds, dose response, counter-screen, biochemical, HTS; 480 compounds, 6% hits; IC50, µM; AID 1259373, 2018; AlphaScreen optical interference counterscreen, cell-free; shares compounds with MITF primary; call rule not given here
AlphaScreen intf2: AlphaScreen optical interference compounds, counter-screen for MITF inhibitor project, biochemical, triplicate; shares compounds with MITF primary; LysRS AlphaScreen counterscreen, signal interference; inhibition, % at 2.6 µM; 4,700 compounds, 7.6% hits;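 active = inhibition above a cutoff derived from the DMSO control wells, cut at about 30% in these data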
A number is an active result; i = inactive; nt = no result shown. Sampled rows, rich in hits. Any-hit rate of the full collection: about 3.4%.

SMILES | FBW7 act | GPR151 activ | MITF primary | TEAD-YAP inh | MITF inh conf | AlphaScreen intf2 | others
C=CCc1cc(C)ccc1OCCOCCNCCN(C)C | i | i | 51 | i | i | i
CC(Oc1ccc2c(c1)CCC2)C(=O)NNC(=O)NC12CC3CC(CC(C3)C1)C2 (stereo unspecified) | i | i | i | i | nt | nt
CC(C)C(=O)Nc1cccc(NC(=O)c2cccc(Br)c2)c1 | i | i | i | i | nt | nt
O=C1NC(=O)N(C2CCCCC2)C(=O)/C1=C\c1ccc([N+](=O)[O-])cc1 | i | i | i | i | nt | nt
CNC(C)(C)c1nnnn1-c1c(C)cccc1C | i | i | i | i | nt | nt
Cc1ccc(C(=O)N/C(=C/c2ccc(Cl)cc2)C(=O)NCC(=O)O)cc1 | i | i | i | i | nt | nt
COc1cc(C(=O)Nc2sc3c(c2C#N)CCN(C(C)=O)C3)cc(OC)c1OC | i | i | i | i | nt | nt
O=C(CSc1nc2ccccc2c(=O)n1NC(=O)c1ccc(F)cc1)NC1CCCCC1 | i | i | i | i | nt | nt
CN(C(=O)COC(=O)c1ccc(N)c([N+](=O)[O-])c1)c1ccccc1 | i | i | i | i | nt | nt
CCNc1nc(NCCOc2ccccc2)c2ncn(C3CCCCC3)c2n1 | i | i | 54 | i | i | i
CN1CCN(CC(=O)N/N=C\c2ccsc2)CC1 | i | i | i | i | nt | nt
Cn1cc(S(=O)(=O)Oc2ccc3ccccc3c2)c(=O)n(C)c1=O | i | i | i | i | nt | nt
C/C(=N\OCC(O)CN1CCOCC1)C1COc2ccccc2O1 (stereo unspecified) | i | i | 51.1 | i | i | i
Cc1ccccc1CN1CCN(S(=O)(=O)c2ccc([N+](=O)[O-])cc2)CC1 | i | i | 70.9 | i | i | i
Cc1ccc(CNC2CCN(Cc3ccccc3)CC2)o1 | i | i | i | i | nt | nt
CCCS(=O)(=O)N1CCN(Cc2cccnc2)CC1 | i | i | i | i | nt | nt
O=S(=O)(c1ccc(F)cc1)N1CCN(Cc2c(F)cccc2F)CC1 | i | i | 77 | i | i | i
NC(=O)COC(=O)c1cc2c(s1)CCC2 | i | i | 61.6 | i | 59.7 | i | AS interf DR=i
COc1cccc(N2CC(C(=O)N3CCC(c4nc5ccccc5[nH]4)CC3)CC2=O)c1 (stereo unspecified) | i | i | i | i | nt | nt
CCc1ccc(NS(=O)(=O)c2ccc3[nH]cc(C(=O)N4CCCCC4)c(=O)c3c2)cc1 | i | i | i | i | nt | nt
CCOC(=O)c1cc(-c2ccccc2)sc1NC(=O)CCN1CCN(C)CC1 | i | i | 58 | i | i | i
C=CCN1CCC(NC(=O)c2cccc(-n3cc(NC(=O)Nc4ccccc4Cl)cn3)c2)CC1 | i | i | i | i | nt | nt
COc1ccc(Br)cc1CN1CCN(S(=O)(=O)c2ccc(F)cc2)CC1 | i | i | 59 | i | i | i
CN=c1scc(C)n1/N=C/c1ccc(O)c(O)c1O | i | i | i | i | nt | nt
O=C(Nc1c2c(nn1-c1cccc(Cl)c1)CSC2)c1ccc(Br)o1 | i | i | 52.8 | i | i | i
SMILES | FBW7 act | GPR151 activ | MITF primary | TEAD-YAP inh | MITF inh conf | AlphaScreen intf2 | others
COCCCNC(=O)/C(C#N)=C/c1ccc(OCC(=O)O)c(OC)c1 | i | i | 61.7 | i | 34.7 | i | AS interf DR=i
CCCC(C)C(=O)Nc1ccccc1C (stereo unspecified) | i | i | 51 | i | i | i
CN1CCCN(Cc2c(Cl)cccc2Cl)CC1 | i | i | 63 | i | i | i
NCC(=O)Nc1c2c(nc3c1CCC3)CCC2 | i | i | 62 | i | i | i
CCOc1ccccc1CN1CCCC(C(=O)N2CCCCCC2)C1 (stereo unspecified) | i | i | 70 | i | i | i
COc1ccccc1C(=O)N/C(=C\c1ccc(Br)cc1)C(=O)Nc1ccc(C(C)=O)cc1 | i | i | i | i | nt | nt
CC(C(=O)Nc1ncn[nH]1)c1ccc([N+](=O)[O-])cc1 (stereo unspecified) | i | i | i | i | nt | nt
COc1cc(CN2CCN(C(=O)c3ccc(F)cc3)CC2)cc(OC)c1O | i | i | 53.4 | i | i | i
COc1ccc(C2Nc3ccccc3C(=O)N2c2ccc(C)cc2)cc1CN1C(=O)c2ccccc2C1=O (stereo unspecified) | i | i | i | i | nt | nt
CN1C(=O)c2ccc(NC(=O)COc3ccc(Cl)cc3)cc2C1=O | i | i | i | i | nt | nt
CCCNC(=O)c1cnc(NC2CCN(Cc3ccccc3)CC2)s1 | i | i | 73.9 | i | i | i
Cc1ccc(OCCn2ccnc2)c(C)c1 | i | i | i | i | nt | nt
CCOC(=O)N1CCN(c2nc(C)nc3sc(C)cc23)CC1 | i | i | 54.3 | i | i | i
Cc1ccc(C(C)C)cc1OCCNC(C)C | i | i | 89.4 | i | i | i
CN(C)CC(=O)Nc1cccc(CN(C(=O)c2nc3ccc(-c4cn[nH]c4)cc3s2)C2CC2)c1 | i | i | i | i | nt | nt
CN(Cc1ccccc1)C1CCN(Cc2ccccc2[N+](=O)[O-])CC1 | i | i | 59 | i | i | i
O=C(NCc1ccco1)Nc1c[nH]c2cccnc2c1=O | i | i | 59 | i | 81 | 87
Cn1c(CNC(=O)Cc2ccccc2)nnc1SCC(=O)N1N=C(c2cccs2)CC1c1ccc(F)cc1 (stereo unspecified) | i | i | i | i | nt | nt
CN(C)CCCOc1ccccc1-c1ccccc1 | i | i | 52.6 | i | i | i
Cc1ccc(NCc2ccncc2)c(Br)c1 | i | i | 68.7 | i | i | i
CN1C(=O)S/C(=C\C=C\c2ccco2)C1=O | i | i | i | i | nt | nt
CCc1ccc(CNc2nc3nc(C)c(Cl)c(C)n3n2)cc1 | i | i | i | i | nt | nt
O=S(=O)(c1ccccc1C(F)(F)F)N1CCC(c2nc3ccccc3[nH]2)CC1 | i | i | 73 | i | 78 | i | AS interf DR=i
COc1cc2c(cc1NC(=O)c1ccc3ccccc3c1OC)oc1ccccc12 | i | i | i | i | nt | nt
O=C(CNC1CCCCC1)Nc1ccccc1N1CCOCC1 | i | i | 54.8 | i | i | i
Cc1ccnc(NC(c2cccc(O)c2)c2ccc3ccc(C)nc3c2O)c1 (stereo unspecified) | i | i | i | i | nt | nt
COc1ccc(-c2cnn3ccc(NCc4cccnc4)nc23)cc1OC | i | i | 55 | i | i | i
O=C(CN1CCCCC1)Nc1c2c(nc3ccccc13)CCCC2 | i | i | 66 | i | i | i
CCN(CC)c1nc(NCCOc2ccccc2)nc(Nc2cccc(N(C)C)c2)n1 | i | i | 61 | i | i | i
CCOc1ccccc1N/C=C/C(=O)c1cc(OC)c(OC)c(OC)c1 | i | i | i | i | nt | nt
